Test results published in PubChem BioAssay (NCI).
Compounds without any hit were thinned out: in the full panel of roughly 83,000, 20% have a hit.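 Values shown are percent growth following 48 h exposure of cells in 96-well plates to a single concentration of compound; below 10 was considered active.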 Values without a mark were called inactive. The source made the active and inactive calls.

The molecules below were run on MDA-MB-468 breast (assay: NCI-60 one-dose screen, 48 h (100 = growth as untreated, 0 = no growth, -100 = all killed)). Settings: 10 µM unless noted.
For `CSc1ccc2c(c1)c(CCN)c(C)n2Cc1ccc(Cl)c(Cl)c1`, the growth was -67.1% (active). `COc1ccc(/C=C/C(=O)c2cc3c(N)c(C(=O)Nc4ccccc4C)sc3nc2C)cc1` was tested, and the growth was 16.3%. `COc1cc(CNCCN2C(=O)c3ccc4c5c(ccc(c35)C2=O)C(=O)N(CCNCc2cc(OC)c(OC)c(OC)c2)C4=O)cc(OC)c1OC` was tested, and the growth was -91.6% (active).
